In PubChem BioAssay:
The source made the active and inactive calls.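 Rule for the calls, unless noted: active = NADPH fluorescence slope more negative than the mean of all samples by about 3 SD, 99.7% confidence; inactive = the rest.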

Columns and labels:
[1] = inhibitors of TNFa-induced NFkB p65 translocation, primary screen, imaging, HUVEC, MLSMR starter and 10KST1 sets (AID 438;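 active = inhibition above 20% together with a positive visual image hit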;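 note: compound added about 3h40 before a 20 min TNFalpha stimulation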;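 for inhibition: signal is the nuclear over cytoplasmic p65 intensity ratio per well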); conditions: HUVEC TNFa-induced p65 nuclear translocation; cell count: measured here: nuclei count (cytotoxicity indicator), at 2.08 µM; inhibition: at 2 µM, stronger effect = higher value, 0% TNFa-plus-vehicle, 100% no-TNFa wells
[2] = inhibitors of mutant huntingtin aggregation, primary screen, imaging, exon1htt(103Q)mCFP cells, high-content imaging (AID 483;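 active = visual image review flags a hit and inhibition of aggregation exceeds 20%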;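 note: compound exposure lasted 3 days before fixation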;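 for nuclei count: percent of the per-plate median nuclei count of sample wells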); conditions: exon1htt(103Q)mCFP cell line, aggregate imaging, at 2 µM; inhibition of aggregation: stronger effect = higher value; nuclei count: measured here: cell count, toxicity
[3] = inhibitors of E-selectin induction by TNFa, primary screen, imaging, HUVEC, immunofluorescence, MLSMR starter and 10KST1 sets (AID 487;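 active = visually confirmed hit in the image check and inhibition above 20%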;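 for inhibition: signal is fraction of cell area covered by stained E-selectin grains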;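 for nuclei count: 100% = median nuclei count of all wells on the same plate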); conditions: HUVEC TNFalpha-induced E-selectin immunofluorescence imaging, at 2 µM; inhibition: stronger effect = higher value; nuclei count: measured here: cell number, toxicity
[4] = target: Voltage-gated potassium channel subunit beta-2 (Rattus norvegicus) (UniProt P62483); experiment: KvBeta enzyme negative modulators, primary screen, biochemical, NADPH fluorescence (AID 622;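 active = fluorescence slope higher than the sample average by over 3 SD, cut at about -0.22 in these data, passing the limit was not always enough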;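 note: slope of raw intensity against log time taken from 70 to 1610 s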); conditions: recombinant KvBeta, 4-cyanobenzaldehyde reduction, at 10 µM, stronger effect = higher value
[5] = target: Voltage-gated potassium channel subunit beta-2 (Rattus norvegicus) (UniProt P62483); experiment: KvBeta positive modulators, primary screen, biochemical, NADPH fluorescence (AID 623); conditions: Recombinant KvBeta, NADPH fluorescence decrease slope, 10 min; at 10 µM; stronger effect = lower value;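 note: fluorescence intensity change per second fitted from 20 to 320 s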
[6] = target: Alpha-2C adrenergic receptor (Homo sapiens) (UniProt P18825); experiment: modulators of alpha2C/GIRK thallium flux, primary screen, cell-based, HEK293 alpha2C/GIRK1/2 (AID 624;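 active = fluorescence slope after compound addition differing from the mean of all screened samples at 99.7% confidence, in either direction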;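 note: slope of fluorescence ratio to pre-addition baseline per second over 15 to 24 s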); conditions: thallium flux BTC fluorescence, at 10 µM, actives lie on both sides
[7] = inhibitors of Sendai virus-induced IRF3 signaling, primary screen, TLR/RLR signaling modifier project, cell-based, Sendai virus stimulus, luciferase, 10K MLSCN set (AID 602276;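 active = inhibition at or above 50% at 10 µM; inactive = inhibition below 50%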;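 note: firefly luciferase from ISG56 promoter only with Renilla not read in this screen; 0% = Sendai virus plus DMSO and 100% = medium plus DMSO without virus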); conditions: HEK293 RL24 IRF3 luciferase reporter, at 10 µM, stronger effect = higher value
[8] = inhibitors of poly I:C-induced TLR3 signaling, primary screen, cell-based, poly I:C stimulus, luciferase, 10K MLSCN set (AID 602277;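 active = inhibition of the reporter signal at or above 50%; inactive = inhibition below 50%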); conditions: HEK293-TLR3 RL24 IRF3 luciferase reporter, at 10 µM, stronger effect = higher value

Alpha-2C adrenergic receptor (Homo sapiens), sequence (P18825 whole entry, looked up): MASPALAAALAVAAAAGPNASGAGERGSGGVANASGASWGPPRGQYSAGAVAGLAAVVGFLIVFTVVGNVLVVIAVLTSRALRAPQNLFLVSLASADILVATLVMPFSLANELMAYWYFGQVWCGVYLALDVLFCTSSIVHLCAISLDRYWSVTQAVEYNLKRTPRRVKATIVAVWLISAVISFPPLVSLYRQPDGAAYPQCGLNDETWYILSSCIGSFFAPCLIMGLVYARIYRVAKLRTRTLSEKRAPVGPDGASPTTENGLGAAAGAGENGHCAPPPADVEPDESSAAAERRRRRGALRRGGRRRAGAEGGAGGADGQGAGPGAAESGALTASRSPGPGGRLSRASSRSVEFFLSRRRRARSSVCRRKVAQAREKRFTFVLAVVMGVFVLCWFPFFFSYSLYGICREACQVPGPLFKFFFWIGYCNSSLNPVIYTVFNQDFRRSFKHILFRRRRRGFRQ
Voltage-gated potassium channel subunit beta-2 (Rattus norvegicus), sequence (P62483 whole entry, looked up): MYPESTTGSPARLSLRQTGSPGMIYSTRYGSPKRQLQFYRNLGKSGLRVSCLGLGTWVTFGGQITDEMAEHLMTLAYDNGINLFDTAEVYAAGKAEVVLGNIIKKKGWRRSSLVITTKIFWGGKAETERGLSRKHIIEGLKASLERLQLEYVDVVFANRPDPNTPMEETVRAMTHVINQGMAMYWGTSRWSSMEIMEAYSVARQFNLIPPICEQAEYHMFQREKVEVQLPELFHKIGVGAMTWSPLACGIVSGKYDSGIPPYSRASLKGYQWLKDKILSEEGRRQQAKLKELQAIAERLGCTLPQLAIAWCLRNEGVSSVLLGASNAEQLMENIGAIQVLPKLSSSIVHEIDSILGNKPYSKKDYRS

Row | Compound | cell count [1] | inhibition [1] | inhibition of aggregation [2] | nuclei count [2] [%] | inhibition [3] | nuclei count [3] [%] | fluorescence slope [4] | NADPH fluorescence slope [5] | slope [6] | inhibition [7] | inhibition [8]
1 | Cc1csc2nc(CSc3ccc(Cl)cc3)cn12 | 41 | -8.7% (inactive) | -15% (inactive) | 80.6 | -112% (inactive) | 138 | -0.601 (inactive) | -2e-05 (inactive) | 0.00271 (inactive) | -42.1% (inactive) | -126% (inactive)
2 | CCOC(=O)C1C2C=CC3(CN(Cc4ccco4)C(=O)C13)O2 (stereo not drawn) | 480 | 5.5% (inactive) | 16.2% (inactive) | 114 | -57.8% (inactive) | 115 | -0.469 (inactive) | -6.4e-05 (inactive) | 0.00537 (inactive) | 13.9% (inactive) | 21.7% (inactive)
3 | O=C(NC1CCCCC1)N(Cc1ccccc1)Cc1ccco1 | 482 | 6.5% (inactive) | 0.2% (inactive) | 90.9 | -214% (inactive) | 128 | -0.4 (inactive) | 6.8e-05 (inactive) | 0.00512 (inactive) | -9.22% (inactive) | 11.3% (inactive)
4 | CCSc1nnc2c(n1)OC=Nc1ccc(Br)cc1-2 | 262 | -12.8% (inactive) | 20.4% (inactive) | 62.3 | -24.2% (inactive) | 84.5 | -0.38 (inactive) | -3.3e-05 (inactive) | 0.00298 (inactive) | 15.5% (inactive) | 20.5% (inactive)
5 | Cc1cc(C)c2c(n1)nn1c(C3CC3)cc(C(F)(F)F)nc21 | 631 | -2% (inactive) | 1.3% (inactive) | 92.2 | -11.4% (inactive) | 123 | -0.315 (inactive) | 2.7e-06 (inactive) | 0.00594 (inactive) | 8.22% (inactive) | 17.3% (inactive)
6 | COc1ccccc1N1C(=O)c2ccccc2NC1c1ccncc1 (stereo not drawn) | 427 | 5.6% (inactive) | -20.4% (inactive) | 103 | -456% (inactive) | 163 | -0.437 (inactive) | -0.000349 (inactive) | 0.00578 (inactive) | -1.3% (inactive) | 5.74% (inactive)
7 | CCN(CC)CCCNC(=O)c1nn(-c2ccc(OC)cc2OC)c(=O)c2ccccc12 | 352 | 5.3% (inactive) | -6.3% (inactive) | 106 | -101% (inactive) | 127 | -0.597 (inactive) | -3.1e-05 (inactive) | 0.00476 (inactive) | -10.6% (inactive) | 7.12% (inactive)
8 | CN(CC(=O)Nc1nccs1)S(=O)(=O)c1ccc(F)cc1 | 352 | -6.5% (inactive) | -4.8% (inactive) | 110 | -35.4% (inactive) | 101 | -0.465 (inactive) | -9.5e-06 (inactive) | 0.00636 (inactive) | -24.4% (inactive) | 1.06% (inactive)
